From PubChem
Shown is part of a subset that was picked to be rich in hits.
OvCa metastasis = ovarian cancer metastasis inhibition, 3D TME model | SKOV3ip1-GFP adhesion/invasion on 3D omental model, fluorescence | Potency, µM (doses to about 45.8 µM), usual class: inhibitors | actives 0.1% (n = 46,000) | AID 1963576; further: nearly all actives have a fitted effect of over 65% in size
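Primary human omental fibroblast/mesothelial 3D culture pre-formed 48 h. SKOV3ip1-GFP cells added with compounds (0.36-46 umol/L), incubated 2 h RT/16 h 37 C, fixed; GFP cells quantified at 488/509 nm.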
p53null 32C tox = p53 null cell cytotoxicity, permissive temperature. H1299-neo p53 null cells, ATP luminescence, 24 h, 32C. Potency, µM (titrated, usually from 46.1 µM), actives largely listed as cytotoxic. actives 0.62% (n = 55,000); further: nearly all actives have a fitted effect of over 55% in size
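We seeded p53-null H1299-neo cells, incubated them overnight at 37C, and added compounds across a range up to 46 uM. After 24 hours at 32C, ATP reagent was applied for 20 min at room temperature and luminescence recorded.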
NTMT1 inh = NTMT1 methyltransferase inhibition; Q9BV86; NTMT1 MTase-Glo SAH luminescence, purified enzyme; Potency, µM (doses to about 114 µM), most hits filed as inhibitors; actives 2.5% (n = 59,000); AID 1645870; further: nearly all actives have a fitted effect of over 65% in size
Target sequence (Q9BV86 whole entry, looked up): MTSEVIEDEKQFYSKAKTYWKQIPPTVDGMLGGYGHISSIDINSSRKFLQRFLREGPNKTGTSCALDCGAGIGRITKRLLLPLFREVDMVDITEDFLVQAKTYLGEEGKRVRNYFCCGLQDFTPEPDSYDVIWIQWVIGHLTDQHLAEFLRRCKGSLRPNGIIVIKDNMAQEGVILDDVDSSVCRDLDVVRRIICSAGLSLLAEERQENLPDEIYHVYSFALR
p53null 39C tox = selectivity test: cytotoxicity in p53 null cells, nonpermissive temperature; H1299 p53-null (neo) cells, 39C, ATPlite viability, 24 h; Potency, µM (doses to about 46.1 µM), hits mostly cytotoxic; actives 0.97% (n = 55,000); AID 904; further: nearly all actives have a fitted effect of over 50% in size
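Luminescent ATP signal reported cell survival after H1299 lines (neo, p53 null; or p53 A138V) received up to 46 uM compound and 24 hr incubation at 39C.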
Each line names hits and unclear results; the compound was inactive in the other large screens; ! = a repeat was not active. The call rests on the fitted dose curve; in most records, active means well fitted curve in the direction sought with a large enough effect; inconclusive means small, poorly fitted or top-dose-only effect, or another doubt; inactive means no such curve, though single readings can be large; an effect the other way counts as inactive or inconclusive.

Cc1ccccc1CN1C(=O)C(O)(CC(=O)c2cccc(Br)c2)c2ccccc21 (stereo not drawn)	p53null 32C tox inconclusive, p53null 39C tox 32µM
COc1ccc(NC(=S)N2CCN(c3ccccn3)CC2)cc1OC	none (no result: OvCa metastasis, p53null 32C tox, NTMT1 inh)
COc1ccc(-c2cc(C(C)=O)c(C)n2CCC(=O)Nc2ccc(C)cc2Cl)cc1	NTMT1 inh 89µM
COc1cc(F)c(C(C)C)cc1-c1ccc(C(F)(F)F)cc1CN1C(=O)OC(c2cc(C(F)(F)F)cc(C(F)(F)F)c2)C1C (stereo not drawn)	none (no result: OvCa metastasis, p53null 32C tox, p53null 39C tox)
CN(Cc1ccccc1)C(=O)CSc1c2c(nc3ccc(Cl)cc13)CCCC2	OvCa metastasis inconclusive, p53null 32C tox inconclusive, p53null 39C tox 13µM
Cc1ncc(CCCN(C)C)cc1Nc1ncc2c(n1)-c1ccc(C(F)(F)F)cc1NC(=S)C2	NTMT1 inh 32µM (no result: OvCa metastasis, p53null 32C tox, p53null 39C tox)
Cc1cc(NS(=O)(=O)CCNC(=O)Cc2ccc(Cl)c(Cl)c2)no1	none (no result: OvCa metastasis, p53null 32C tox, p53null 39C tox)
CC(C)N(Cc1ccccc1)C(=O)c1cc2ccc3cccnc3c2[nH]1	none
Fc1cccc(CNc2ncnc3ccc(-c4cccc(Cl)c4)cc23)c1	none (no result: OvCa metastasis, p53null 32C tox, p53null 39C tox)
Cc1ccc(Cl)cc1-n1ncc2c(Nc3cccc(C)c3C)ncnc21	NTMT1 inh 5.6µM
Nc1nc(Nc2ccc3c(c2)CC[C@@H](N2CCCC2)CC3)nn1-c1cc2c(nn1)-c1ccccc1CCC2	NTMT1 inh 35µM (no result: OvCa metastasis, p53null 32C tox, p53null 39C tox)
COc1ccc(-c2c(-c3cc(C(=O)O)ccn3)ncn2C)cc1	none (no result: OvCa metastasis, p53null 32C tox, p53null 39C tox)
COc1cc(-c2cccc(O)c2)cc2c1OCO2	none (no result: OvCa metastasis, p53null 32C tox, p53null 39C tox)
COc1cc(OC)cc(-c2ccc3c(-c4ccc(F)cc4)[nH]nc3n2)c1	none (no result: OvCa metastasis, p53null 32C tox, p53null 39C tox)
Cc1ccc(S(=O)(=O)N2CCN(c3ccc(C(F)(F)F)cc3[N+](=O)[O-])CC2)cc1	none (no result: OvCa metastasis, NTMT1 inh, p53null 39C tox)
CCOC(=O)C1CCC(C(=O)Nc2ccc([S+](=O)([O-])Nc3nccs3)cc2)CC1 (stereo not drawn)	none (no result: OvCa metastasis, p53null 32C tox, p53null 39C tox)
O=C1CCCC2=C1C(c1cccc(Cl)c1)N=C(Nc1nc3ccccc3o1)N2 (stereo not drawn)	none (no result: OvCa metastasis, p53null 32C tox, p53null 39C tox)
COc1cccc(NC(=O)CSc2nnc(NC(=O)NC3CCCCC3)s2)c1	p53null 32C tox 13µM
CCOc1ccc(CCNC(=O)c2cc3sccc3n2Cc2ccccn2)cc1OCC	none (no result: OvCa metastasis, p53null 32C tox, p53null 39C tox)
Cc1c(C)n(Cc2ccc(-c3ccccc3C(=O)O)cc2)c2ccc(C(=O)N[C@@H](C)c3ccc([N+](=O)[O-])cc3)cc12	NTMT1 inh 32µM! (no result: p53null 32C tox, p53null 39C tox)
Cn1cc(-c2c[nH]c3ncnc(N4CCOCC4)c23)cn1	none (no result: OvCa metastasis, p53null 32C tox, p53null 39C tox)
Oc1ccc(Nc2nc(-c3ccc(Cl)cc3)nc3ccccc23)cc1	p53null 32C tox inconclusive, p53null 39C tox 16µM
COc1ccc(Oc2cc(NCCC(F)(F)F)c3ncc(-c4ccc(C(=O)NC5CC5)c(C)c4)n3n2)c(F)c1F	none (no result: OvCa metastasis, p53null 32C tox, p53null 39C tox)
Cc1onc(-c2ccc(F)cc2)c1COc1ccc(C(=O)N2CCS(=O)(=O)CC2)cn1	none (no result: OvCa metastasis, p53null 32C tox, p53null 39C tox)
COc1cc(OC)c(N(C)C(=O)CSc2c3c(nc4ccc(Cl)cc24)CCCC3)cc1Cl	p53null 39C tox 20µM
Cc1ccc(S(=O)(=O)Nc2cc(-c3ccc(C#N)s3)ccc2C)cc1	none (no result: OvCa metastasis, p53null 32C tox, p53null 39C tox)
CC1CCCN(C(=O)CSc2c3c(nc4cc(Cl)ccc24)CCCC3)C1 (stereo not drawn)	p53null 39C tox 16µM
COc1cc(Oc2ccnc3cc(OC)c(OC)cc23)ccc1NC(=O)NC(C)c1nccs1 (stereo not drawn)	NTMT1 inh 79µM! (no result: p53null 32C tox, p53null 39C tox)
c1ccc(CNc2nc(NCc3ccccc3)c3ccccc3n2)cc1	NTMT1 inh 45µM! (no result: p53null 32C tox, p53null 39C tox)
Cc1nc(NCc2ccc(-c3cccnc3)cc2)c2ccccc2n1	none (no result: OvCa metastasis, p53null 32C tox, p53null 39C tox)
CC(C)(O)C1CC=C(C(=O)OC[C@H]2O[C@@H](Oc3cc(C(=O)O)cc(O)c3O)[C@H](O)[C@@H](O)[C@@H]2O)CC1 (stereo partly drawn)	none (no result: OvCa metastasis, p53null 32C tox, p53null 39C tox)
COc1cc2c(Nc3ccc(Br)cc3F)ncnc2cc1OCC1CCN(C)CC1	NTMT1 inh 35µM! (no result: p53null 32C tox, p53null 39C tox)
Cc1ccc(-c2cc(C(=O)Nc3ccc(S(=O)(=O)Nc4nccs4)cc3)c3ccccc3n2)c(C)c1	none (no result: OvCa metastasis, p53null 32C tox, NTMT1 inh)
CCCc1ccc(S(=O)(=O)N2CCC(c3nnc(-c4cccc(C)c4)o3)CC2)cc1	p53null 32C tox inconclusive, NTMT1 inh 79µM
O=C(NCCc1nc2ccccc2n1CCOc1ccccc1F)C1CCCCC1	none (no result: OvCa metastasis, p53null 32C tox, p53null 39C tox)
CCCCN(C)C(=O)CSc1c2c(nc3ccc(Cl)cc13)CCCC2	NTMT1 inh inconclusive
Cc1sc2c(c1C)c(=O)n(Cc1ccccc1)c(=O)n2Cc1ccc(F)cc1	p53null 39C tox inconclusive
CCCN(CCC)C(=O)CSc1c2c(nc3ccc(Cl)cc13)CCCC2	p53null 39C tox inconclusive
Oc1cccc(Nc2cc(-c3ccccc3)ncn2)c1	NTMT1 inh 40µM, p53null 39C tox inconclusive
COc1cccc(C2=CC(c3ccccc3F)n3ncc(C(=O)Nc4ccc(F)cc4)c3N2)c1 (stereo not drawn)	OvCa metastasis inconclusive, NTMT1 inh 22µM
Cc1c(C)n(Cc2ccccc2)c2ccc(C(=O)NCc3ccc(OC(C)C)cc3)cc12	none
COc1cc2c(Nc3ccc(Cl)c(Cl)c3F)ncnc2cc1OCC1C[C@@H]2CN(C)C[C@H]2C1	NTMT1 inh 24µM (no result: p53null 32C tox, p53null 39C tox)
Cc1ccc(Nc2nc(-c3ccncc3)nc3ccccc23)cc1F	none (no result: OvCa metastasis, p53null 32C tox, p53null 39C tox)
C[N+]1(CC2COC(c3ccccc3)(C3CCCCC3)O2)CCCCC1 (stereo not drawn)	NTMT1 inh 16µM (no result: OvCa metastasis, p53null 32C tox, p53null 39C tox)
CC(C)N(CCC(=O)c1ccc2ccccc2c1)Cc1ccccc1	NTMT1 inh 50µM (no result: OvCa metastasis, p53null 32C tox, p53null 39C tox)
CCCNS(=O)(=O)c1ccc2nc(NC(=O)c3ccc(F)cc3)sc2c1	NTMT1 inh 8.9µM
